Bioassay records from PubChem BioAssay.
SARS PLpro yeast: qHTS of Yeast-based Assay for SARS-CoV PLP | Potency, µM (titrated, usually from 32.9 µM), for the others: top-dose activity, positive = growth rescue, usual class: activators | S. cerevisiae expressing SARS-CoV PLpro, growth rescue | AID 485353, 2010 | hit rate 0.19% among 330,000; calls by dose curve; further: 0% is about no effect; nearly all actives have a fitted effect of over 55% in size
Pf growth 48h: Primary qHTS for delayed death inhibitors of the malarial parasite plastid, 48 hour incubation; P. falciparum luciferase growth in erythrocytes, 48 h; Potency, µM (doses to about 28.7 µM), for the others: at the highest dose activity change, negative = inhibition, actives largely listed as inhibitors; hit rate 5.9% among 310,000; AID 504832, 2011; further: on the % scale 0 is the no-effect control and ±100 the full control effect
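Growth was read as firefly luciferase luminescence after a 48 h, 37 C, 5% CO2 exposure of compounds to reporter-bearing P. falciparum cultures (0.1% parasitemia, 2% hematocrit final) in Albumax-supplemented RPMI 1640.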
Pf growth 96h: Primary qHTS for delayed death inhibitors of the malarial parasite plastid, 96 hour incubation | Potency, µM (series often up to 28.7 µM), without a hit: at the top dose activity change, negative = inhibition, usual class: inhibitors | hit rate 6.9% among 320,000 | P. falciparum luciferase reporter growth, 96 h | AID 504834, 2011; further: on the % scale 0 is the no-effect control and ±100 the full control effect
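Infected RBCs, 2% Hct / 0.05% parasitemia final; luciferase-reporter P. falciparum; cpd 96 h, 37 C, 5% CO2; luciferase detection reagent; luminescence.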
Sm TGR block: qHTS Assay for the Inhibitors of Schistosoma Mansoni Peroxiredoxins | hit rate 3% among 360,000 | Schistosoma mansoni thioredoxin glutathione reductase (TGR), Q962Y6 | Potency, µM (series often up to 114 µM), without a hit: at the top dose activity change, negative = inhibition, actives largely listed as inhibitors | purified TGR, DTNB reduction, TNB absorbance 405 nm; further: on the % scale 0 is the no-effect control and ±100 the full control effect; nearly all actives have a fitted effect of over 60% in size
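TGR 20 nM + NADPH 100 uM (dispensed conc.), cpd preinc 15 min RT; start with NADPH (500 uM addition) then DTNB (15 mM addition). Kinetic TNB absorbance, 405 nm filter. Four-parameter Hill fit across titration.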
* = called active by the depositor; u = inconclusive; x = no result given; [ ] = another dose, or the depositor's remark. Only some compounds are listed: those with a hit (about 12% of all), similar ones and a draw of the others. Unless noted, the call rests on the fitted dose curve; in most records, active means well fitted curve in the direction sought with a large enough effect; inconclusive means small, poorly fitted or top-dose-only effect, or another doubt; inactive means no such curve, though single readings can be large; an effect the other way counts as inactive or inconclusive. Potency means the concentration at half of the fitted maximal effect.

SMILES | SARS PLpro yeast | Pf growth 48h | Pf growth 96h | Sm TGR block
CCc1ccc(C(=O)c2cn(CC(=O)Nc3cccc(OC)c3)c3ccc(OC)cc3c2=O)cc1 | 5.7% | 11.7µM* | 2.94µM* | 5.0%
COc1ccccc1-c1nnc(NC(=O)CCS(=O)(=O)c2ccccc2)o1 | -3.5% | -10.2% | u | 39.8µM*
C#CCOCCOCCOCCNc1nc(N2CCN(C(=O)[C@H]([C@@H](C)CC)n3cc([C@@H](N)CO)nn3)CC2)nc(N2CCN(C(=O)[C@H](Cc3cc4ccccc4[nH]3)n3cc([C@@H](N)Cc4ccc(O)cc4)nn3)CC2)n1 | -5.2% | -99.9% | 2.94µM* | -3.2%
COc1ccccc1C(CNC(=O)c1ccc(NS(=O)(=O)c2ccc(F)c(C)c2)cc1)N1CCCC1 (centres undefined) | 7.5% | 9.28µM* | 11.7µM* | -30.7%
O=C(Nc1cccc(C(=O)NC2CCCCC2)c1)c1ccccc1 | -3.0% | 12.9% | 17.6% | 1.0%
CS(=O)(=O)NNC(=O)c1cc2cc3ccccc3nc2s1 | 0.8% | 2.8% | 4.65µM* | -2.9%
CN(C)c1ccc(S(=O)(=O)NCC(=O)NCCC2=CCCCC2)cc1[N+](=O)[O-] | 0.8% | 11.7µM* | u | 0.0%
CC(C)CCNC(=O)C(c1ccc(O)cc1)N(Cc1cccs1)C(=O)C1COc2ccccc2O1 (centres undefined) | 4.0% | u | 46.7% | -2.8%
O=C1CSC(=S)N1/N=C/C=C/c1ccccc1 | 13.7% | 7.5% | -18.4% | 15.8µM*
Cc1cc(Oc2ccccc2)nc(NCc2ccccc2)n1 | 3.8% | 0.2% | -0.1% | 6.6%
Fc1ccc(-c2cc3nc(-c4ccccc4)cc(N4CCN(CCN5CCOCC5)CC4)n3n2)cc1 | 1.8% | 1.04µM* | -1.7% | -13.4%
CS(=O)(=O)O/N=C1\CCCCC1c1ccc([N+](=O)[O-])cc1[N+](=O)[O-] (centres undefined) | 3.6% | 10.4%[0.00184 µM] | 18.5% | -32.1%
COc1ccc2c(c1OC)C(=O)OC2C1c2cc3c(cc2CCN1C)OCO3 (centres undefined) | 0.4% | 12.7% | 11.7µM* | -6.6%
Cc1sc2nc(CN3CCCC3)nc(NCc3ccncc3)c2c1C | -1.0% | u | u | 39.8µM*
COCCNC(=O)C1CC(c2cccc(OC)c2)=NO1 (centres undefined) | -3.5% | 16.6% | -19.6% | -35.2%
CC(C)n1nccc1N(Cc1ccc(Cl)cc1)S(=O)(=O)c1ccccc1 | -12.7% | u | u | -11.3%
Cn1c(-c2ccc(Cl)cc2)cnc1NCc1cc2c(cc1[N+](=O)[O-])OCO2 | 6.3% | u | 56.6% | -5.6%
COc1ccccc1C(=O)NC(=O)COC(=O)CNC(=O)c1ccccc1 | 2.5% | u | 6.8% | -0.3%
CCOC(=O)N1CCN(C(=O)CCc2c(C)nc3c(c(C)nn3-c3ccc(C)c(C)c3)c2C)CC1 | 2.8% | 13.1µM* | x | -9.6%
Cc1ccc(NC(=O)CN2C(=O)CCc3cc(S(=O)(=O)N4CCOCC4)ccc32)c(C)c1 | x | x | x | 7.5%
CC1Cc2ccccc2N1CC(=O)NC(=O)NCc1ccccc1 (centres undefined) | 0.1% | -2.9% | -13.8% | 1.1%
CCN=c1scc(C)n1/N=C/c1cc(Br)c(O)c(OC)c1 | -0.8% | u | 5.86µM* | u
O=C(O)CCCCCNC(=O)/C=C/c1ccco1 | 1.0% | -0.3% | u | -0.1%
CCOc1ccc(C(=O)NCC(=O)N2CC=C(c3ccccc3)CC2)cc1OCC | -0.4% | u | u | -4.3%
CCN(CC)C(=O)c1ccc(NC(=O)c2cccc(S(=O)(=O)N3CCN(Cc4ccccc4)CC3)c2)cc1 | 4.1% | 10.4µM* | 11.7µM* | -0.2%
SMILES | SARS PLpro yeast | Pf growth 48h | Pf growth 96h | Sm TGR block
O=C(CCCCn1c(=O)c2ccccc2n(Cc2ccccc2F)c1=O)NCc1ccc2c(c1)OCO2 | x | x | x | 0.4%
CCCCOC(=O)CSC1=C(C#N)C(c2cccnc2)C(C(=O)OCC)=C(c2ccccc2)N1 (centres undefined) | -0.3% | u | u | 5.5%
Cc1cc(C)c(C)c(S(=O)(=O)N2CCN(C(=O)c3cc(=O)[nH]c4ccccc34)CC2)c1C | -7.3% | u | u | 0.0%
CC(=O)NC(c1cc(Cl)c2cccnc2c1O)C1CC1 (centres undefined) | u | 4.15µM* | 13.1µM* | -19.4%
COC(=O)C(CC(C)C)NC(=O)/C=C/c1ccccc1Cl (centres undefined) | 4.0% | 13.1µM* | -23.4% | -8.8%
CCOc1ccc(NC(=S)N=Nc2c(O)[nH]c3ccccc23)cc1 | -3.3% | u | 1.65µM* | 6.3%
COc1ccc(NC(=O)/C=C/c2ccc(Br)o2)cn1 | 0.4% | 63.1% | 9.3% | 11.2µM*
Cc1ccn2c(NC3CCCC3)c(-c3ccncc3)nc2c1 | 2.6% | 36.8% | u | 5.0%
